# Records with an inconclusive call do not appear. A call without a number means that no potency is given here. Activity calls are given as the source filed them. Unless noted, calls come from the whole dose curve; as a rule, active = well fitted curve in the direction sought with a large enough effect in the repeat runs; inconclusive = weak or mixed curves; inactive = no such curve, though single readings can be large; an effect the other way counts as inactive or inconclusive.
# Tests used:
# [1] = qHTS assay to identify aromatase inhibitors - cell viability counter screen (AID 743084);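 note: cells stimulated with testosterone during compound exposure; nearly all actives have a fitted effect of over 55% in size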
# [2] = molecular target: Aryl hydrocarbon receptor (Homo sapiens) (UniProt P35869); test: qHTS assay to identify small molecule that activate the aryl hydrocarbon receptor (AhR) signaling pathway (AID 743085);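 note: HG2L7.5c1 human HepG2 liver cells with stably integrated DRE-driven firefly reporter; series mostly up to about 70 µM; nearly all actives have a fitted effect of over 15% in size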
# Procedure, shortened: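 Luminescence (ONE-Glo) from a dioxin-responsive-element luciferase reporter in HG2L7.5c1 HepG2 cells after 24 hr compound exposure at 37C; viability measured by CellTiter-Fluor fluorescence beforehand.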
# [3] = qHTS assay to identify small molecule that activate the aryl hydrocarbon receptor (AhR) signaling pathway - cell viability counter screen (AID 743086);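 note: HepG2 liver cells carrying the AhR DRE luciferase reporter; series mostly up to about 70 µM; nearly all actives have a fitted effect of over 45% in size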
# Procedure, shortened: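 Cytotoxicity counter screen: CellTiter-Fluor signal (30 min, 37 C) in 4000 HepG2 cells/well carrying the DRE-luciferase reporter, following 24 h compound exposure at 37 C.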
# [4] = molecular target: Peroxisome proliferator-activated receptor gamma (Homo sapiens) (UniProt P37231); test: qHTS assay to identify small molecule antagonists of the peroxisome proliferator-activated receptor gamma (PPARg) signaling pathway (AID 743191; calls by dose curve; note: series mostly up to about 63 µM; nearly all actives have a fitted effect of over 30% in size)
# Procedure, shortened: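 Beta-lactamase reporter under UAS control in HEK293H PPARg-bla cells; compound treatment 17 h at 37C. Read-out: fluorescence intensity after 1 h room-temperature incubation with LiveBLAzer B/G FRET substrate.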
# [5] = qHTS assay to identify small molecule antagonists of the peroxisome proliferator-activated receptor gamma (PPARg) signaling pathway - cell viability counter screen (AID 743194); details: Potency: co-treated with 50 nM rosiglitazone; note: nearly all actives have a fitted effect of over 55% in size
# Procedure, shortened: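 Viability was measured as CellTiter-Glo luminescence in GeneBLAzer PPARg UAS-bla HEK293H cells. These cells had been exposed 17 h at 37 C to compounds together with rosiglitazone at 50 nM final, with the beta-lactamase readout taken in the same wells.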
# [6] = qHTS assay for small molecule agonists of the antioxidant response element (ARE) signaling pathway - cell viability counter screen (AID 743203; calls by dose curve; note: nearly all actives have a fitted effect of over 55% in size)
# Procedure, shortened: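 Measured in the same wells as the beta-lactamase ARE reporter, this read-out is CellTiter-Glo luminescence from HepG2 ARE-bla cells given compounds for 16 hrs.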
# [7] = qHTS assay for small molecule activators of the heat shock response signaling pathway - cell viability counter screen (AID 743209); note: nearly all actives have a fitted effect of over 50% in size
# Procedure, shortened: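 Same-well multiplex: after 2.5 h room-temperature incubation with LiveBLAzer B/G substrate and fluorescence reading, CellTiter-Glo reagent was added to HSE-bla HeLa cells that had received compound for 5 h at 37 C; luminescence read after 30 min.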
# [8] = qHTS assay to identify small molecule agonists of the peroxisome proliferator-activated receptor delta (PPARd) signaling pathway - cell viability counter screen (AID 743211); note: nearly all actives have a fitted effect of over 55% in size
# Procedure, shortened: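 Viability was measured as CellTiter-Glo luminescence (30 min, room temperature) in the same wells as the beta-lactamase readout. GeneBLAzer PPARd UAS-bla HEK293H cells received compound after 5 h plating and were incubated 17 h at 37 C.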
# [9] = molecular target: Peroxisome proliferator-activated receptor delta (Homo sapiens) (UniProt Q03181); test: qHTS assay to identify small molecule agonists of the peroxisome proliferator-activated receptor delta (PPARd) signaling pathway (AID 743212; calls by dose curve)
# Procedure, shortened: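 Beta-lactamase reporter readout: a ratiometric FRET signal from the LiveBLAzer substrate after 2 h at room temperature. Compound exposure at 37 °C in PPARδ-bla HEK293H cells driven by an upstream activator sequence.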
# [10] = qHTS assay to identify small molecule antagonists of the peroxisome proliferator-activated receptor delta (PPARd) signaling pathway - cell viability counter screen (AID 743213); note: nearly all actives have a fitted effect of over 50% in size
# Procedure, shortened: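 Same-well viability: cells pre-incubated 5 h, dosed with compound plus 300 nM L165041, kept 17 h at 37 C, FRET substrate 2 h RT, then CellTiter-Glo 30 min RT and luminescence.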
# [11] = molecular target: Peroxisome proliferator-activated receptor delta (Homo sapiens) (UniProt Q03181); test: qHTS assay to identify small molecule antagonists of the peroxisome proliferator-activated receptor delta (PPARd) signaling pathway (AID 743215; active = well fitted inhibition curve with a large enough effect in the signal ratio in the repeat runs, not every such curve was filed as active; the % refers to the signal ratio;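 note: cells stimulated with agonist L165041 at 300 nM final during compound exposure; series mostly up to about 62 µM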)
# Procedure, shortened: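 Fluorescence from cleaved LiveBLAzer B/G FRET substrate (2 h, room temperature) reports PPARd-driven beta-lactamase in HEK293H UAS-bla cells. Cells had been treated 17 h at 37 C with compound plus 300 nM final L165041.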
# [12] = molecular target: Bile acid receptor (Homo sapiens) (UniProt Q96RI1); test: qHTS assay to identify small molecule antagonists of the farnesoid-X-receptor (FXR) signaling pathway (AID 743217; active = well fitted inhibition curve with a large enough effect in the signal ratio in the repeat runs, not every such curve was filed as active; the % refers to the signal ratio)
# Procedure, shortened: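 FRET fluorescence after 2 h room-temperature LiveBLAzer loading gives the readout. Prior step: FXR-bla HEK 293T cells, seeded and incubated 5 h, received test compounds plus 50 uM final CDCA for 16 h at 37 °C.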
# [13] = qHTS assay to identify small molecule agonists of the farnesoid-X-receptor (FXR) signaling pathway - cell viability counter screen (AID 743218); note: nearly all actives have a fitted effect of over 45% in size
# Procedure, shortened: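 Readout: CellTiter-Glo luminescence, 30 min RT, multiplexed after the FXR-bla FRET reading. HEK 293T FXR-UAS-bla cells received compound 5 h post-plating and were incubated 16 h at 37 C.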
# [14] = molecular target: Bile acid receptor (Homo sapiens) (UniProt Q96RI1); test: qHTS assay to identify small molecule agonists of the farnesoid-X-receptor (FXR) signaling pathway (AID 743220; active = well fitted activation curve with a large enough effect in the signal ratio in the repeat runs, not every such curve was filed as active; the % refers to the signal ratio)
# Procedure, shortened: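 FXR-UAS-bla HEK 293T cells carrying a UAS-driven beta-lactamase reporter were plated for 5 h at 37C/5% CO2, then exposed to DMSO-dissolved Tox21 10K compounds for 16 h at 37C. A LiveBLAzer B/G FRET substrate was loaded for 2 h at room temperature before fluorescence reading.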
# [15] = qHTS assay to identify small molecule antagonists of the farnesoid-X-receptor (FXR) signaling pathway - cell viability counter screen (AID 743221; active = well fitted cell-killing curve with a large enough effect in the repeat runs, not every such curve was filed as active; note: nearly all actives have a fitted effect of over 50% in size)
# Procedure, shortened: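 Cytotoxicity counter screen run in the FXR-bla reporter wells: HEK 293T cells exposed to compound with 50 uM (final) chenodeoxycholic acid for 16 h, 37 C, then viability measured by CellTiter-Glo luminescence after 30 min, room temperature.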
# [16] = molecular target: Vitamin D3 receptor (Homo sapiens) (UniProt P11473); test: qHTS assay to identify small molecule agonists of the vitamin D receptor (VDR) signaling pathway (AID 743222; calls by dose curve)
# Procedure, shortened: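 Following 4 h attachment at 37C, VDR-bla cells (2,000 per well) received DMSO-dissolved compounds or controls. After 16 h incubation, LiveBLAzer B/G FRET substrate was added and fluorescence read 2 h later at room temperature.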
# [17] = molecular target: Vitamin D3 receptor (Homo sapiens) (UniProt P11473); test: qHTS assay to identify small molecule antagonists of the vitamin D receptor (VDR) signaling pathway (AID 743223; active = well fitted inhibition curve with a large enough effect in the signal ratio in the repeat runs, not every such curve was filed as active; the % refers to the signal ratio)
# Procedure, shortened: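 Antagonist mode: compound added to VDR-bla cells alongside agonist 1alpha,25-dihydroxyvitamin D3 (3 nM final), incubation 16 h at 37C. Read-out is LiveBLAzer FRET fluorescence, 2 h at room temperature.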
# [18] = molecular target: Peroxisome proliferator-activated receptor gamma (Homo sapiens) (UniProt P37231); test: qHTS assay to identify small molecule agonists of the peroxisome proliferator-activated receptor gamma (PPARg) signaling pathway (AID 743094; active = well fitted activation curve with a large enough effect in the signal ratio in the repeat runs, not every such curve was filed as active; the % refers to the signal ratio)
# Procedure, shortened: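 Cell-based bla reporter, HEK293H background, PPARg-driven UAS. Pre-incubation 5 h, 37C, 5% CO2. Compound 17 h, 37C. Substrate 1 h RT; fluorescence.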
# [19] = qHTS assay for small molecule agonists of the antioxidant response element (ARE) signaling pathway (AID 743202; active = well fitted activation curve with a large enough effect in the signal ratio in the repeat runs, not every such curve was filed as active; the % refers to the signal ratio; note: potency is the fitted concentration of half-maximal effect)
# Procedure, shortened: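 After 16 hours of compound treatment at 37 C, HepG2 cells with a stably integrated ARE-driven beta-lactamase reporter were loaded 2 hours at room temperature with LiveBLAzer B/G FRET substrate and fluorescence intensity measured.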
# [20] = qHTS assay for small molecule activators of the heat shock response signaling pathway (AID 743210; active = well fitted activation curve with a large enough effect in the signal ratio in the repeat runs, with a control signal flat, not every such curve was filed as active; the % refers to the signal ratio; note: series mostly up to about 63 µM)
# Procedure, shortened: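 Compound exposure lasted 5 h at 37 C in HeLa cells carrying a heat-shock-element-driven beta-lactamase reporter. Read-out: fluorescence intensity after 2.5 h room-temperature loading with LiveBLAzer B/G FRET substrate.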
# Peroxisome proliferator-activated receptor delta (Homo sapiens), sequence (Q03181 whole entry, looked up): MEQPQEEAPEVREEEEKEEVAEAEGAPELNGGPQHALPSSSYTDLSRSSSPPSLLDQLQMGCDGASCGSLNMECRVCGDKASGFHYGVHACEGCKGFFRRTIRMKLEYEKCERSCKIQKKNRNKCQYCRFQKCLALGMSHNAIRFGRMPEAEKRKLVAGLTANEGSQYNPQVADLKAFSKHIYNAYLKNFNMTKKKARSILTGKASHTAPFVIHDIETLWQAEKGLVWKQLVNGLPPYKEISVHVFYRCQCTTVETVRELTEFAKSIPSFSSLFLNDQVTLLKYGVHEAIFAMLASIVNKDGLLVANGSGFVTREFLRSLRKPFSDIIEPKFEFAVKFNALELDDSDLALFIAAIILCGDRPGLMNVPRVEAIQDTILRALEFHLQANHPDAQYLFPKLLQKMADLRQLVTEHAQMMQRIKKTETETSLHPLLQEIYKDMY
# Aryl hydrocarbon receptor (Homo sapiens), sequence (P35869 whole entry, looked up): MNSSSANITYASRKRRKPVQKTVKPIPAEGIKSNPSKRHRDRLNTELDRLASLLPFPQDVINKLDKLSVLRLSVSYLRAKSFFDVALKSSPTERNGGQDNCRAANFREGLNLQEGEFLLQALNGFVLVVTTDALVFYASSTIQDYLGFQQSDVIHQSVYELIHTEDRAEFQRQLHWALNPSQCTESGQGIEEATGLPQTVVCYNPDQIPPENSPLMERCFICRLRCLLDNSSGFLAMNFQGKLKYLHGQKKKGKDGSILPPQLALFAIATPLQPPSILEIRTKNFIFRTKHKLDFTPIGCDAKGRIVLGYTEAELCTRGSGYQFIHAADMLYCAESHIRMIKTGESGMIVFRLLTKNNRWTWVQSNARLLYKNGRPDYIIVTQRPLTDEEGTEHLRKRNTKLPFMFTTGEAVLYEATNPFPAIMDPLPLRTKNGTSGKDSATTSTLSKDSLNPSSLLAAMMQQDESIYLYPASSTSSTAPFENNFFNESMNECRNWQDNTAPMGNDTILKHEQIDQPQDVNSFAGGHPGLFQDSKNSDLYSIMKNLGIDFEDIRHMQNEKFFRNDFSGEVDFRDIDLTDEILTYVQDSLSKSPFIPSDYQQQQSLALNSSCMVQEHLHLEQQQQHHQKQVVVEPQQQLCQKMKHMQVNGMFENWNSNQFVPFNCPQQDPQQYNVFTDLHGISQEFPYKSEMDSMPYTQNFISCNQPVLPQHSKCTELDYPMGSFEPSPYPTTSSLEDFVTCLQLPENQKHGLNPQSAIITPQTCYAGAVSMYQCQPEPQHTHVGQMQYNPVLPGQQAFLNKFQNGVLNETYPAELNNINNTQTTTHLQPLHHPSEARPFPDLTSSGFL
# Bile acid receptor (Homo sapiens), sequence (Q96RI1 whole entry, looked up): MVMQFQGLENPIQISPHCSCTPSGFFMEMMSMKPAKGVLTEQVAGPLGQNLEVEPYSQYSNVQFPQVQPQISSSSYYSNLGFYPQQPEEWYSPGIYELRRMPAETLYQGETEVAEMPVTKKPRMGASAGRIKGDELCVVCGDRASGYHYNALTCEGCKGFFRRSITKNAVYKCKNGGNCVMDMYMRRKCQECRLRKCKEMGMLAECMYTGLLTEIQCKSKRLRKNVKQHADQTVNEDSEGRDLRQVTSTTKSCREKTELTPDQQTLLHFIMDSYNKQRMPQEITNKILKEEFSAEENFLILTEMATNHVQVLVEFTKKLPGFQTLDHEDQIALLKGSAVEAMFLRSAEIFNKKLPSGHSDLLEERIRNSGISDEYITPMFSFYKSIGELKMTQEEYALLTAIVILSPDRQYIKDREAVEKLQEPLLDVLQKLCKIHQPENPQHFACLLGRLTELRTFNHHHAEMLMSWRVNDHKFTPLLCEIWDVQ
# Vitamin D3 receptor (Homo sapiens), sequence (P11473 whole entry, looked up): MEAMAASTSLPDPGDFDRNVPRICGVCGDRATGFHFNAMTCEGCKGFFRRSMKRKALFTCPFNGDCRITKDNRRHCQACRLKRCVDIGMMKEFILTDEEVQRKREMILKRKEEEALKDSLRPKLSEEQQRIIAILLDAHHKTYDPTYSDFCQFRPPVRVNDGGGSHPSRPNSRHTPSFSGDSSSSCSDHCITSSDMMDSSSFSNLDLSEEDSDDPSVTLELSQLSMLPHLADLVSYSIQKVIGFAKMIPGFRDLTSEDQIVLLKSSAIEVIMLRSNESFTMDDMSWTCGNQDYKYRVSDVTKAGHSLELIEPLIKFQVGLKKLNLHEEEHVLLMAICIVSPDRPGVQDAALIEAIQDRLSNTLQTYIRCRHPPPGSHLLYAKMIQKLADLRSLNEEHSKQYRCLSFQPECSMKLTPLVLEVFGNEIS
# Peroxisome proliferator-activated receptor gamma (Homo sapiens), sequence (P37231 whole entry, looked up): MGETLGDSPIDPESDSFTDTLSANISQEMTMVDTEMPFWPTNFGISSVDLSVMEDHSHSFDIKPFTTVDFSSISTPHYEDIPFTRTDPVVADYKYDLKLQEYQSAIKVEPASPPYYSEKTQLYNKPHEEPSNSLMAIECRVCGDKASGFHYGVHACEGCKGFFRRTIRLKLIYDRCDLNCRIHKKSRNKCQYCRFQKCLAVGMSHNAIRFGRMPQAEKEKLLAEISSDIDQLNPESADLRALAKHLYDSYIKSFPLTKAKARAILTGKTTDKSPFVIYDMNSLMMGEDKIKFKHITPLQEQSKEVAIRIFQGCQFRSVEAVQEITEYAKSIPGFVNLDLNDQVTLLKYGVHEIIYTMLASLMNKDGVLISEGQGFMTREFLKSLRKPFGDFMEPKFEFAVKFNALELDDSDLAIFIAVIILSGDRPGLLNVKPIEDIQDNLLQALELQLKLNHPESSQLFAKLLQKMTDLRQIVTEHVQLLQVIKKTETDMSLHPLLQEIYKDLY
Structure (SMILES),Potency [1],Potency [2],Potency [3],Potency [4],Potency [5],Potency [6],Potency [7],Potency [8],outcome [9],Potency [10],Potency [11],outcome [12],Potency [13],outcome [14],Potency [15],outcome [16],outcome [17],outcome [18],Potency [19],Potency [20]
O=C1CCCCC1Cl (configuration not stated),inactive,inactive,inactive,inactive,inactive,inactive,inactive,inactive,inactive,inactive,inactive,inactive,inactive,inactive,inactive,inactive,inactive,–,–,–
O=C(O)C(Br)(Br)Br,inactive,inactive,–,inactive,inactive,inactive,inactive,inactive,inactive,inactive,–,–,inactive,–,inactive,inactive,inactive,inactive,5.44 µM (active),inactive
COc1cc(CC(C)N)cc(OC)c1OC (configuration not stated),inactive,inactive,inactive,inactive,inactive,inactive,inactive,inactive,–,inactive,inactive,–,inactive,–,inactive,–,–,–,inactive,inactive
CC(=O)CN(CC(C)=O)N=O,inactive,inactive,–,inactive,inactive,inactive,inactive,inactive,inactive,–,inactive,–,inactive,–,inactive,–,–,inactive,inactive,inactive
COc1cccc(C=O)c1,inactive,inactive,–,inactive,inactive,inactive,inactive,inactive,inactive,inactive,–,–,inactive,–,inactive,–,–,inactive,inactive,inactive
CC(=NC#N)N(C)Cc1ccc(Cl)nc1,inactive,inactive,–,inactive,inactive,inactive,inactive,inactive,inactive,inactive,–,–,inactive,–,inactive,inactive,inactive,inactive,inactive,inactive
CN(C)C1CCCCC1,inactive,inactive,inactive,–,–,inactive,inactive,inactive,inactive,inactive,inactive,–,inactive,–,inactive,inactive,inactive,inactive,inactive,–
CC(C)C(C)(N)C#N (configuration not stated),inactive,inactive,inactive,–,inactive,inactive,inactive,inactive,inactive,inactive,–,inactive,inactive,inactive,inactive,–,–,–,inactive,inactive
C[C@H](N)C(=O)c1ccccc1,inactive,inactive,–,inactive,inactive,inactive,inactive,–,inactive,inactive,inactive,inactive,inactive,inactive,inactive,inactive,inactive,inactive,–,inactive
CCCC(C)C1(CC)C(=O)N=C(S)NC1=O (configuration not stated),inactive,inactive,inactive,–,inactive,inactive,inactive,inactive,–,inactive,–,–,inactive,–,inactive,inactive,inactive,–,inactive,inactive
